Hits are enriched below; roughly 0.3% of the tested compounds scored in any of these assays.
NPYLR7 ag: mosquito NPYLR7 agonism; HEK293T NPYLR7/Galpha15, GCaMP6s calcium fluorescence; activation, % at 10 µM; hit rate 0.15% among 270,000; AID 1259423; in the data active = activation above about 40%;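 note: 0% = vehicle and 100% = reference agonist at the receptor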
hcGAS lum: human cGAS inhibition; hit rate 0.081% among 290,000; inhibition, % at 12.5 µM; recombinant h-cGAS, ATP depletion, Kinase-Glo luminescence; Q8N884; AID 1259398;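 note: 0% = vehicle reaction and 100% = reaction without DNA for no activity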
mcGAS inh: blocks mouse cGAS activity; recombinant cGAS, Kinase-Glo ATP depletion luminescence; inhibition, % at 12.5 µM; hit rate 0.15% among 160,000; AID 1259399;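 note: 0% = negative control wells and 100% = reference inhibitor with no enzyme activity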
Target sequence (Q8C6L5 whole entry, looked up): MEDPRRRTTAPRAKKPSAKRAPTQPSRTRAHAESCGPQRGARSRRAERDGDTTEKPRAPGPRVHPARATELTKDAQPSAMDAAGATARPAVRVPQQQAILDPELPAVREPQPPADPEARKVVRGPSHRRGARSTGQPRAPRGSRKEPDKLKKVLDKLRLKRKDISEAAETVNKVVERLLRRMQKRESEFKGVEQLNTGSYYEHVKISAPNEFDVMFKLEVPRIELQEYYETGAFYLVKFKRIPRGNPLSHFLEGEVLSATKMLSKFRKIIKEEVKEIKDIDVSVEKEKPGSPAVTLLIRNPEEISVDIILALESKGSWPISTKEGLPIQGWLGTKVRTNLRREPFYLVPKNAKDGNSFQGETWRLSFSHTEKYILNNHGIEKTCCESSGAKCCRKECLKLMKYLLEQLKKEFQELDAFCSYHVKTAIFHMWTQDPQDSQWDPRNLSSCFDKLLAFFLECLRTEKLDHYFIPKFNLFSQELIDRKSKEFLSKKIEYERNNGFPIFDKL
Numbers without * were called inactive; · = no result given. Cut-off read from the data, not from the text of the source, unless noted: active = inhibition above about 40%; inactive = the rest.

SMILES	NPYLR7 ag	hcGAS lum	mcGAS inh
CCCn1c2c(c(=O)n(C)c1=O)C(=O)C(=Cc1ccc(N(C)C)cc1)N2	259.1*	-2.2	-5.4
NCCNc1ccc2c3c(cccc13)C(=O)N(c1ccc(Cl)cc1)C2=O	104.4*	3.6	·
COc1cc([N+](=O)[O-])cc(/C=C2/SC(=S)N(CC(=O)O)C2=O)c1O	-6.2	-4.3	-3.6
Cc1ccc(C#N)c(SCC(=O)c2cccc(Cl)c2)n1	5.7	-5.8	-3.9
COc1ccccc1CC(=O)NNC(=O)C(C)Oc1ccc2ccccc2c1 (stereo unspecified)	1.5	-5.8	-7.5
CNS(=O)(=O)c1cccc(C(=O)N2CCc3ccccc3C2)c1	-3.3	-6.2	-6.2
COc1cccc(CN(Cc2ccc(C(O)(CC3CCC3)CC3CCC3)o2)CC2CCCO2)c1 (stereo unspecified)	7.8	-9.9	-6.4
CC(C)S(=O)(=O)c1ccc(F)c(C(=O)NCCc2ccc(F)cc2)c1	5.2	-5.7	-16.3
CCCN1CCc2c(sc3c2c(NC(CC)CO)nc2nnnn23)C1 (stereo unspecified)	69.4*	-4.6	·
Cc1ccc(C)c(C2c3cccn3CCCN2Cc2ccc3c(c2)OCCO3)c1 (stereo unspecified)	-9.3	1.0	0.3
O=c1cc(-c2ccccc2)[nH]n1-c1c(F)c(F)c(F)c(F)c1F	5.0	-3.2	-4.3
O=C(NCc1ccccn1)c1ccc(NC(=O)c2ccco2)cc1	18.9	-13.9	·
O=C(OCc1cc2c(cc1Br)OCO2)c1cccc(O)c1	0.3	-13.6	·
CSc1ccc(C(=O)NC(C)c2ccco2)cc1[N+](=O)[O-] (stereo unspecified)	4.0	-2.5	·
CCNC(=O)NC(=O)CSc1nnc(-c2ccc(OC)cc2)n1CC1CCCO1 (stereo unspecified)	-6.5	3.1	·
CCOCCOc1nc(-c2ccccc2C)n(-c2ccc(NC(=O)CCCCl)cc2)n1	-0.9	1.9	0.4
O=C(O)c1ccc(C2Nc3c(F)cc(F)cc3C3C=CCC32)cc1 (stereo unspecified)	18.1	5.8	·
Cc1ccc(C(=O)C=Cc2ccc(N(C)C)cc2)o1	75.3*	-7.2	·
C#CCOCC(O)CN(Cc1cccn1Cc1ccccc1C)C1CC1 (stereo unspecified)	35.2	-4.6	41.1*
COc1ccc(C(=O)N2CCN(C(C(=O)Nc3cc(OC)cc(OC)c3)C3CCCC3)CC2)cc1 (stereo unspecified)	-0.8	-7.7	-5.6
CCc1noc(C)c1C(=O)N(C)CC1COc2ccccc2O1 (stereo unspecified)	-1.3	-5.1	·
CCC1=NN2C(=N)/C(=C\c3ccc(OC)c(OC)c3OC)C(=O)N=C2S1	-1.8	-2.1	43.7*
CC(C)(NC(=O)c1cccs1)C(=O)NC1CCN(Cc2ccccc2)C1 (stereo unspecified)	13.4	-1.3	·
Cc1nc(Sc2nnc3ccccn23)c2c3c(sc2n1)CCCC3	43.2*	-3.0	-6.9
Cc1c(Cl)cccc1N=Nc1c(-c2ccccc2)[nH]n(-c2nc(-c3ccccc3)cs2)c1=O	-2.9	53.4*	20.2
SMILES	NPYLR7 ag	hcGAS lum	mcGAS inh
N#Cc1ccc(CNC(=O)NCc2ccc(OC(F)F)cc2)c(F)c1	6.8	-6.3	·
C[n+]1c2cc(N)ccc2cc2ccc(N)cc21	119.9*	67.8*	·
CCCC[n+]1c(C)cc(C=C2Sc3ccccc3N2CC)cc1C	257.9*	2.0	·
O=C(/C=C/c1c(F)cccc1F)Nc1ccc(-c2nnco2)cc1	-6.6	-11.2	·
CCCn1c(=O)c2c(nc3n2CC(C)=NN3Cc2ccccc2F)n(C)c1=O	-3.4	-0.2	·
COc1ccccc1Oc1ncccc1CNC(=O)C1(C)CC(C)=NO1 (stereo unspecified)	2.5	-2.0	·
C=CCCC(O)CNc1ccc(-n2nc(OCCOCC)nc2-c2ccccc2C)cc1 (stereo unspecified)	-1.2	52.1*	0.4
O=C(Nc1ccc(N2CCN(C(=O)NCc3ccco3)CC2)nc1)c1ccccc1F	18.2	-4.3	-3.2
COc1cccc(-c2cnc(-c3cccc(CNC(=O)c4cc(C)oc4C)c3)[nH]2)c1	5.5	-7.4	-8.8
COC(=O)c1cccc(NC(=O)N2CC(=O)N3CC(C)c4ccccc4C3C2)c1 (stereo unspecified)	25.6	-10.9	-6.0
Cn1ncc2c1ncn1c(-c3ccc(Cl)cc3Cl)nnc21	-4.2	-8.7	·
CNC(=O)CSc1nc2c(-c3ccccc3)c(C)nn2c(=O)[nH]1	7.2	54.6*	-2.7
CC(C)C(C(=O)O)N1C(=O)/C(=C/c2ccc(O)cc2)SC1=S (stereo unspecified)	68.1*	-2.9	-5.1
C=CCNC(=O)NC1CCN(c2ccccc2C(=O)NCCOC)CC1	-1.0	-4.8	-5.0
CCN(CC)CCNC(=O)c1c(C)[nH]c(/C=C2/C(=O)Nc3ccc(F)cc32)c1C	60.4*	9.7	·
CC(=O)OC[C@H]1O[C@@H](Oc2cc(OC(C)=O)c3c(=O)cc(-c4ccc(OC(C)=O)cc4)oc3c2)[C@H](OC(C)=O)[C@@H](OC(C)=O)[C@@H]1OC(C)=O	-3.2	-3.7	·
COc1ccc(Br)cc1/C=C1/SC(=S)N(CC(=O)O)C1=O	-0.6	-1.2	·
O=c1cc(C(F)(F)F)c2ccc(O)cc2o1	57.3*	-10.1	-4.0
COc1ccc(C2NN(Cc3ccccc3)C3C(=O)N(C4CCCCC4)C(=O)C23)c(OC)c1 (stereo unspecified)	-7.4	-1.6	-6.5
CN(Cc1ccccc1)c1nc(CCN)nc2ccccc12	-2.0	47.1*	-8.0
CCN1CCN(C(c2cccc(Cl)c2)C2Sc3nc(C)nn3C2=O)CC1 (stereo unspecified)	1.8	2.0	·
N#Cc1cc(C(=O)c2cc(Br)ccc2O)cn(-c2ccccc2Cl)c1=O	42.2	-5.1	·
O=C(C1=C(O)c2ccccc2S(=O)(=O)N1)c1ccc(Cl)s1	5.0	40.8*	·
CC(C)NC(=O)C(C)N1CCc2onc(-c3ccc(C(F)(F)F)cc3)c2C1 (stereo unspecified)	134.9*	4.8	1.4
OCC1OC(Oc2ccccc2Cl)C(O)C(O)C1O (stereo unspecified)	0.1	-3.7	-3.7
SMILES	NPYLR7 ag	hcGAS lum	mcGAS inh
COc1cc(NS(=O)(=O)NCc2ccccc2)cc(OC)c1	6.4	-5.3	·
COc1ccc(NC(=O)CCC2CCCN(C(=O)C3=NN(C)C(=O)CC3)C2)cc1Cl (stereo unspecified)	6.5	-10.6	·
COc1ccc2c(c1)CCC(=Cc1cc(Br)ccc1OC)C2=O	-1.2	-2.1	-4.7
CCN(CC)c1ncccc1CNC(=O)c1c[nH]c2ccccc12	-2.0	-3.3	·
CC(C)NC(=O)C(C)N1CCN(c2ccccc2F)CC1 (stereo unspecified)	4.1	-5.0	·
CCN1C(=O)/C(=C\C=C2/Sc3ccccc3N2CC)N(c2ccccc2)C1=S	-1.9	-5.2	-4.0
CN(Cc1ccccc1)C1=CC2=CC(=C(C#N)C#N)CCC2CC1 (stereo unspecified)	117.8*	-2.9	·
Cc1ccc(C(=O)n2sc(=O)c3ccccc32)cc1	-1.8	-6.8	·
O=C1c2cccc3c([N+](=O)[O-])ccc(c23)C(=O)N1c1ccc([N+](=O)[O-])cc1	-0.1	-7.2	-6.8

Screening data as filed in PubChem BioAssay.
